Test results published in the supplement of paper PMC7411054.

Legend:
Conditions in all cases: treatment time: 24 h
[1] = test system: A549-ACTB-RAB5A; assay: phenotypically active (imaging signature differs from DMSO and reproducible) at any of 0.3-9 uM (binary (1 = active, 0 = inactive)); higher = active
Procedure, shortened: (§1)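 Phenotypic activity depended on meeting both a deviation and a reproducibility criterion. The fifteen gene-edited A549, HepG2 and WPMY1 reporter lines were treated at 0.3, 1, 3 or 9 µM for 24 h, four wells each, then imaged live with features normalised to solvent control wells. Deviation required ≥3 of 4 wells past the 95th percentile of control Euclidean distances, and reproducibility a median replicate Pearson correlation above the 95th percentile of non-replicates.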

[2] = test system: A549-CANX-COX4; assay: as above
Procedure, shortened: as §1

[3] = test system: A549-GM130-SQSTM1; assay: as above
Procedure, shortened: as §1

[4] = test system: A549-TP53BP1-CLTA; assay: as above
Procedure, shortened: as §1

[5] = test system: A549-TUBA1B-RELA; assay: as above
Procedure, shortened: as §1

[6] = test system: HepG2-ACTB-RAB5A; assay: as above
Procedure, shortened: as §1

[7] = test system: HepG2-CANX-COX4; assay: as above
Procedure, shortened: as §1

[8] = test system: HepG2-GM130-SQSTM1; assay: as above
Procedure, shortened: as §1

[9] = test system: HepG2-TP53BP1-CLTA; assay: as above
Procedure, shortened: as §1

[10] = test system: HepG2-TUBA1B-RELA; assay: as above
Procedure, shortened: as §1

[11] = test system: WPMY1-ACTB-RAB5A; assay: as above
Procedure, shortened: as §1

[12] = test system: WPMY1-CANX-COX4; assay: as above
Procedure, shortened: as §1

[13] = test system: WPMY1-GM130-SQSTM1; assay: as above
Procedure, shortened: as §1

[14] = test system: WPMY1-TP53BP1-CLTA; assay: as above
Procedure, shortened: as §1

[15] = test system: WPMY1-TUBA1B-RELA; assay: as above
Procedure, shortened: as §1

[16] = test system: A549-ACTB-RAB5A; assay: lowest phenotypically active concentration; higher = less potent
Procedure, shortened: as §1

[17] = test system: A549-GM130-SQSTM1; assay: as above
Procedure, shortened: as §1

[18] = test system: A549-TP53BP1-CLTA; assay: as above
Procedure, shortened: as §1

[19] = test system: HepG2-GM130-SQSTM1; assay: as above
Procedure, shortened: as §1

[20] = test system: HepG2-TUBA1B-RELA; assay: as above
Procedure, shortened: as §1

Structure (SMILES) | phenotypically active [1] | phenotypically active [2] | phenotypically active [3] | phenotypically active [4] | phenotypically active [5] | phenotypically active [6] | phenotypically active [7] | phenotypically active [8] | phenotypically active [9] | phenotypically active [10] | phenotypically active [11] | phenotypically active [12] | phenotypically active [13] | phenotypically active [14] | phenotypically active [15] | lowest phenotypically active concentration [16] [µM] | lowest phenotypically active concentration [17] [µM] | lowest phenotypically active concentration [18] [µM] | lowest phenotypically active concentration [19] [µM] | lowest phenotypically active concentration [20] [µM]
CCN1C[C@]2(COC)CC[C@H](OC)[C@]34[C@@H]5C[C@H]6[C@H](OC)[C@@H]5[C@@]5(C[C@@H]6OC)OCO[C@@]5([C@H]13)[C@@H](O)[C@H]24 [Delcorine] | 0 (inactive) | 0 (inactive) | 0 (inactive) | 0 (inactive) | 0 (inactive) | 0 (inactive) | 0 (inactive) | 0 (inactive) | 0 (inactive) | 0 (inactive) | 0 (inactive) | 0 (inactive) | 0 (inactive) | 0 (inactive) | 0 (inactive) | – | – | – | – | –
COc1ccc2c(c1)/C(=C/c1c[nH]cn1)C(=O)N2 | 1 (active) | 1 (active) | 1 (active) | 1 (active) | 1 (active) | 1 (active) | 1 (active) | 1 (active) | 1 (active) | 1 (active) | 1 (active) | 1 (active) | 1 (active) | 1 (active) | 1 (active) | 1 | 1 | 1 | ≤ 0.3 | 1
C[C@H]1O[C@@H](O[C@H]2[C@@H](O)C[C@H](O[C@H]3[C@@H](O)C[C@H](O[C@H]4CC[C@@]5(C)[C@H](CC[C@@H]6[C@@H]5CC[C@]5(C)[C@@H](C7=CC(=O)OC7)[C@@H](O)C[C@]65O)C4)O[C@@H]3C)O[C@@H]2C)C[C@H](O)[C@@H]1O [Gitoxin] | 1 (active) | 1 (active) | 1 (active) | 1 (active) | 1 (active) | 1 (active) | 1 (active) | 1 (active) | 1 (active) | 1 (active) | 1 (active) | 1 (active) | 1 (active) | 1 (active) | 1 (active) | ≤ 0.3 | ≤ 0.3 | ≤ 0.3 | 1 | ≤ 0.3
C#CCN(C)[C@H](C)Cc1ccccc1 [selegiline] | 0 (inactive) | 0 (inactive) | 0 (inactive) | 0 (inactive) | 0 (inactive) | 0 (inactive) | 0 (inactive) | 0 (inactive) | 0 (inactive) | 0 (inactive) | 0 (inactive) | 0 (inactive) | 0 (inactive) | 0 (inactive) | 0 (inactive) | – | – | – | – | –
O=c1cccc2n1C[C@H]1CNC[C@H]2C1 [Cytisine nitrate hydrate] | 0 (inactive) | 0 (inactive) | 0 (inactive) | 0 (inactive) | 0 (inactive) | 0 (inactive) | 0 (inactive) | 0 (inactive) | 0 (inactive) | 0 (inactive) | 0 (inactive) | 0 (inactive) | 0 (inactive) | 0 (inactive) | 0 (inactive) | – | – | – | – | –
CN1C2CCC1CC(O)C2 (stereo not drawn) [Tropine] | 0 (inactive) | 0 (inactive) | 0 (inactive) | 0 (inactive) | 0 (inactive) | 0 (inactive) | 0 (inactive) | 0 (inactive) | 0 (inactive) | 0 (inactive) | 0 (inactive) | 0 (inactive) | 0 (inactive) | 0 (inactive) | 0 (inactive) | – | – | – | – | –
COc1cc(C(=O)O[C@H]2C[C@H]3CC[C@@H](C2)N3C)ccc1O [Fillalbin] | 0 (inactive) | 0 (inactive) | 0 (inactive) | 0 (inactive) | 0 (inactive) | 0 (inactive) | 0 (inactive) | 0 (inactive) | 0 (inactive) | 0 (inactive) | 0 (inactive) | 0 (inactive) | 0 (inactive) | 0 (inactive) | 0 (inactive) | – | – | – | – | –
C=C[C@]12CN(C)[C@@H]3[C@H]4CO[C@H](C[C@H]41)[C@]1(C(=O)Nc4ccccc41)[C@@H]32 [Gelsemine] | 0 (inactive) | 0 (inactive) | 0 (inactive) | 0 (inactive) | 0 (inactive) | 0 (inactive) | 0 (inactive) | 0 (inactive) | 0 (inactive) | 0 (inactive) | 0 (inactive) | 0 (inactive) | 0 (inactive) | 0 (inactive) | 0 (inactive) | – | – | – | – | –
C[C@@H]1O[C@H](C[N+](C)(C)C)C[C@H]1O [(+)-Muscarine iodide] | 0 (inactive) | 0 (inactive) | 0 (inactive) | 0 (inactive) | 0 (inactive) | 0 (inactive) | 0 (inactive) | 0 (inactive) | 0 (inactive) | 0 (inactive) | 0 (inactive) | 0 (inactive) | 0 (inactive) | 0 (inactive) | 0 (inactive) | – | – | – | – | –
COC[C@H]1OC(=O)c2coc3c2[C@@]1(C)C1=C(C3=O)[C@@H]2CCC(=O)[C@@]2(C)C[C@H]1OC(C)=O [wortmannin] | 1 (active) | 1 (active) | 1 (active) | 1 (active) | 1 (active) | 0 (inactive) | 0 (inactive) | 0 (inactive) | 0 (inactive) | 0 (inactive) | 0 (inactive) | 0 (inactive) | 0 (inactive) | 0 (inactive) | 0 (inactive) | 1 | 3 | 9 | – | –
O=C1CN=C(c2ccccc2)c2cc(Cl)ccc2N1CC(F)(F)F [halazepam] | 0 (inactive) | 0 (inactive) | 0 (inactive) | 0 (inactive) | 0 (inactive) | 0 (inactive) | 0 (inactive) | 0 (inactive) | 0 (inactive) | 0 (inactive) | 0 (inactive) | 0 (inactive) | 0 (inactive) | 0 (inactive) | 0 (inactive) | – | – | – | – | –
